Reference: PubChem BioAssay (EPA / NIEHS)
Several values for one entry are separate records, joined by “and”; a condition that tells them apart may be missing. Identical values can stand only once. Inconclusive results are not listed. Where a structure was tested more than once in an assay, its records may differ in their call. Activity calls are given as the source filed them. Rule for the calls, unless noted: active = hit-call score of the fitted dose curve at least 0.9, where 1 is the maximum; inconclusive = response in the unintended direction; inactive = score below 0.9.

Legend:
[1] = ATG_Oct_MLP_CIS: Attagene CIS-FACTORIAL HepG2 Assay for human Octamer-Binding Transcription Factor (Oct) (AID 2282993; active = hit-call score of the fitted dose curve at least 0.9, where 1 is the maximum; inactive = score below 0.9); settings: HepG2 Attagene cis-factorial Oct reporter, mRNA; actives raise or lower the signal
In short: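 Read-out: reporter mRNA via RT-PCR plus capillary electrophoresis of 6-FAM-labelled fragments. Transiently transfected HepG2, 24 h exposure, endogenous TF activity on cis elements. Gain or loss of signal fitted relative to DMSO.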

[2] = molecular target: Cellular tumor antigen p53 (Homo sapiens) (UniProt P04637); assay: ATG_p53_CIS: Attagene CIS-FACTORIAL HepG2 Assay for human p53 Transcription Factor (AID 2282994; active = hit-call score of the fitted dose curve at least 0.9, where 1 is the maximum; inactive = score below 0.9); settings: HepG2 p53 cis-element reporter, Attagene mRNA; actives raise or lower the signal
Cellular tumor antigen p53 (Homo sapiens), sequence (P04637 whole entry, looked up): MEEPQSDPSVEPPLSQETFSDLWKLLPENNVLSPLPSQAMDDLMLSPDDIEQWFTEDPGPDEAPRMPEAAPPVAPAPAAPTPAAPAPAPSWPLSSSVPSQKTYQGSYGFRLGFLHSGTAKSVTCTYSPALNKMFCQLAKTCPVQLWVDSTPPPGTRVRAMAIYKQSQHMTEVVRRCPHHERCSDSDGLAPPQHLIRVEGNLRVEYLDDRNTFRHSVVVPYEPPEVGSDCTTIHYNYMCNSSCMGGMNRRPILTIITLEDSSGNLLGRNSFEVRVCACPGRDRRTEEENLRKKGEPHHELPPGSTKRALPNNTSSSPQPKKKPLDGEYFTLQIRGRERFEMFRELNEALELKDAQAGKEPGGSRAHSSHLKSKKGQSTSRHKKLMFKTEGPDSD
In short: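 HepG2, transient MRTU transfection (cis promoter elements, endogenous TFs); 24 h dosing; RNA isolation, RT-PCR, 6-FAM primer extension, HpaI digest, CE fluorescence; bidirectional fit vs DMSO.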

[3] = BSK_3C_uPAR: BioMAP Diversity Plus: 3C Assay for Urokinase-type plasminogen activator receptor (uPAR) Biomarker Activity (AID 2282998; active = hit-call score of the fitted dose curve at least 0.9, where 1 is the maximum; inactive = score below 0.9); settings: BioMAP 3C HUVEC, uPAR biomarker ELISA; actives raise or lower the signal
In short: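 HUVEC primary cells; 24 h post-dose; uPAR by ELISA; gain or loss of signal fitted bidirectionally vs DMSO baseline.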

[4] = BSK_3C_VCAM1: BioMAP Diversity Plus: 3C Assay for Vascular cell adhesion molecule 1 (VCAM1) Biomarker Activity (AID 2282999; active = hit-call score of the fitted dose curve at least 0.9, where 1 is the maximum; inactive = score below 0.9); settings: BioMAP 3C HUVEC, VCAM1 ELISA, cytokine-stimulated; actives raise or lower the signal
In short: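 Human umbilical vein endothelial cells (3C system), biomarker read by ELISA 24 h after dosing; bidirectional fit against DMSO baseline. Cytotoxicity tracked by SRB total-protein staining in parallel cultures at biomarker time.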

[5] = BSK_4H_Eotaxin3: BioMAP Diversity Plus: 4H Assay for Eotaxin 3 Biomarker Activity (AID 2283000; active = hit-call score of the fitted dose curve at least 0.9, where 1 is the maximum; inactive = score below 0.9); settings: primary human endothelial cells (HUVEC); actives raise or lower the signal
In short: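 Endothelial primary cells (human umbilical vein) exposed to compound for 24 h. ELISA detection of Eotaxin-3.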

[6] = molecular target: human Peroxisome Proliferator-activated Receptor delta (PPARd), PPARD (gene 5467) (UniProt Q03181); assay: ATG_PPARd_TRANS: Attagene TRANS-FACTORIAL HepG2 Assay for human Peroxisome Proliferator-activated Receptor delta (PPARd) (AID 2283002)
In short: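 Read-out: reporter mRNA induction, quantified by fluorescent RT-PCR products resolved by capillary electrophoresis. Human HepG2 liver cells carried transiently transfected Gal4-UAS reporter constructs with chimeric NR-Gal4 fusions. Cells were dosed for 24 h; DMSO served as baseline.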

[7] = read-out: Intercellular Adhesion Molecule 1 (ICAM1), ICAM1 (gene 3383); assay: BSK_3C_ICAM1: BioMAP Diversity Plus: 3C Assay for Intercellular Adhesion Molecule 1 (ICAM1) Biomarker Activity (AID 2283003; active = hit-call score of the fitted dose curve at least 0.9, where 1 is the maximum; inactive = score below 0.9); settings: primary human endothelial cells (HUVEC); actives raise or lower the signal
In short: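 Human vascular endothelial primary cells, 3C conditions, 24 h treatment. ICAM-1 by ELISA.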

[8] = molecular target: human Retinoic Acid Receptor beta (RARb), RARB (gene 5915) (UniProt P10826); assay: ATG_RARb_TRANS: Attagene TRANS-FACTORIAL HepG2 Assay for human Retinoic Acid Receptor beta (AID 2283004)
human Retinoic Acid Receptor beta (RARb), RARB (gene 5915), sequence (P10826 whole entry, looked up, the tested form may be a part): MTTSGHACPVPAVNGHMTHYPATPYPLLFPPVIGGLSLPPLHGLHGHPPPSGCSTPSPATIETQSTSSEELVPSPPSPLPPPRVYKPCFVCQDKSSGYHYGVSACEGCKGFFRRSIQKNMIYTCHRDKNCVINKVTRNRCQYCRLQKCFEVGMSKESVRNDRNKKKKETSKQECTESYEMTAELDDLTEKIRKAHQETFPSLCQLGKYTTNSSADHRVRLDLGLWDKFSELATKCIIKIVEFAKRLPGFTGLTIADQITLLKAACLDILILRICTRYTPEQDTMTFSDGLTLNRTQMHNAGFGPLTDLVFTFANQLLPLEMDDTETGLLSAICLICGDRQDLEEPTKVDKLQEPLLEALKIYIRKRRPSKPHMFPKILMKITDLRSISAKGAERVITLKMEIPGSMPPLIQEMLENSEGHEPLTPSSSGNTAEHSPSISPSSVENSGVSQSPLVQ
In short: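 HepG2, transient MRTU transfection, NR–Gal4 chimera, 24 h treatment; RT-PCR plus CE fluorescence detection of reporter mRNA; gain of signal vs DMSO.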

[9] = molecular target: Retinoic acid receptor alpha (Homo sapiens) (UniProt P10276); assay: ATG_RARa_TRANS: Attagene TRANS-FACTORIAL HepG2 Assay for human Retinoic Acid Receptor alpha (RARa) (AID 2283005)
In short: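 HepG2 transiently transfected with multiplex GAL4-UAS reporter units including a human RARa–GAL4 chimera; 24 h compound exposure. Reporter mRNA quantified by RT-PCR, 6-FAM labeling and capillary electrophoresis; gain of signal versus DMSO.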

[10] = BSK_3C_Proliferation: Cell Proliferation Assessment in the BioMAP Diversity Plus: 3C Assay (AID 2283006; active = hit-call score of the fitted dose curve at least 0.9, where 1 is the maximum; inactive = score below 0.9;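 for AC50: potency may reflect either rise or fall in cell number versus DMSO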); settings: primary human endothelial cells (HUVEC)
In short: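 Proliferation of human vascular endothelial primary cells after 48 h dosing, quantified as SRB-stained protein at 560 nm relative to DMSO.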

[11] = molecular target: Peroxisome proliferator-activated receptor gamma (Homo sapiens) (UniProt P37231); assay: ATG_PPARg_TRANS: Attagene TRANS-FACTORIAL HepG2 Assay for human Peroxisome Proliferator-activated Receptor-gamma (PPARg) (AID 2283007)
Peroxisome proliferator-activated receptor gamma (Homo sapiens), sequence (P37231 whole entry, looked up): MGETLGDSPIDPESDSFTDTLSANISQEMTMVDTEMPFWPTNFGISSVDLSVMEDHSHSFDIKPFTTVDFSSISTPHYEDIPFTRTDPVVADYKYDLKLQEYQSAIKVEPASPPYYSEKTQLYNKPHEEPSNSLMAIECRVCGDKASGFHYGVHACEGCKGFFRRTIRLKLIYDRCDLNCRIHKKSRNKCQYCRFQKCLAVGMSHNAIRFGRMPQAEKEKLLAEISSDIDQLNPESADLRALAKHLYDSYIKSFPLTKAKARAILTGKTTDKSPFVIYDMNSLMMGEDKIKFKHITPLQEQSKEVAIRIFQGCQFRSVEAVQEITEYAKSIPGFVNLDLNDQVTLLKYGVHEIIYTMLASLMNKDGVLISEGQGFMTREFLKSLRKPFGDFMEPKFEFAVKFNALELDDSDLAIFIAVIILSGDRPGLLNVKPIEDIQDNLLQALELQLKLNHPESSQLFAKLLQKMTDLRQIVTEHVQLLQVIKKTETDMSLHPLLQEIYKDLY
In short: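 Multiplexed reporter transcription units in HepG2, 24 h dosing, reporter transcripts quantified by fluorescent RT-PCR and capillary electrophoresis. Increase over DMSO scored.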

[12] = molecular target: Nuclear receptor subfamily 1 group I member 2 (Homo sapiens) (UniProt O75469); assay: ATG_PXR_TRANS: Attagene TRANS-FACTORIAL HepG2 Assay for human Pregnane X Receptor (PXR) (AID 2283008)
Nuclear receptor subfamily 1 group I member 2 (Homo sapiens), sequence (O75469 whole entry, looked up, the tested form may be a part): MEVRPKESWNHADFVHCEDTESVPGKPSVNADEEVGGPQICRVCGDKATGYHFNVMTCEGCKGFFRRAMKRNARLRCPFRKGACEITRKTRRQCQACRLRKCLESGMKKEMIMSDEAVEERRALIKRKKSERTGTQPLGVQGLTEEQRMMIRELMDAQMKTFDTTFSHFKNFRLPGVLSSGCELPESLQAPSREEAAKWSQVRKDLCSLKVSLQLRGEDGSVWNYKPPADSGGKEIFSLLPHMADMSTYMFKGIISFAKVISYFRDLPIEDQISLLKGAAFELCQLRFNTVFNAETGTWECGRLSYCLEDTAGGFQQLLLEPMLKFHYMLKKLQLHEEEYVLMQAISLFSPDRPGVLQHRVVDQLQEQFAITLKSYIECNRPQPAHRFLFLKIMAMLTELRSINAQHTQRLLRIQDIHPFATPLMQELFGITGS
In short: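 Read-out is fluorescence of labelled reporter cDNA fragments separated by capillary electrophoresis after RT-PCR and HpaI digestion. Source: HepG2 cells carrying PXR-GAL4/UAS reporter constructs, treated 24 h; activity fitted upward relative to DMSO.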

[13] = molecular target: human Retinoic Acid Receptor gamma (RARg), RARG (gene 5916) (UniProt P13631); assay: ATG_RARg_TRANS: Attagene TRANS-FACTORIAL HepG2 Assay for human Retinoic Acid Receptor gamma (RARg) (AID 2283009)
human Retinoic Acid Receptor gamma (RARg), RARG (gene 5916), sequence (P13631 whole entry, looked up, the tested form may be a part): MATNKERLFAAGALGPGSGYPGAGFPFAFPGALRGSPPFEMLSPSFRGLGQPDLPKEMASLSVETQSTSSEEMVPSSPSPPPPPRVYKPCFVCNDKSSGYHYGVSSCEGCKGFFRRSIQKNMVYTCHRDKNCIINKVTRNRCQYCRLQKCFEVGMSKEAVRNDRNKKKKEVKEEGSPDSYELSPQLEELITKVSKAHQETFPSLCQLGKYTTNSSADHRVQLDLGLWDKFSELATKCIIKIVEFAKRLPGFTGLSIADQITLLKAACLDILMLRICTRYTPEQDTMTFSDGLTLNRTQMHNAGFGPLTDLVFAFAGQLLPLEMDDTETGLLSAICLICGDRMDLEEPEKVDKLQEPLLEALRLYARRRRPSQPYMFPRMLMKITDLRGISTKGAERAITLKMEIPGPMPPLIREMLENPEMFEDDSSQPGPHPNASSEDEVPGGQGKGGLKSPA
In short: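 HepG2, RARg-GAL4 TRANS system, 24 h exposure; reporter mRNA by RT-PCR + CE fluorescence; increase over DMSO.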

[14] = molecular target: human RAR-related Orphan Receptor beta (RORb), RORB (gene 6096) (UniProt Q92753); assay: ATG_RORb_TRANS: Attagene TRANS-FACTORIAL HepG2 Assay for human RAR-related Orphan Receptor beta (RORb) (AID 2283010)
human RAR-related Orphan Receptor beta (RORb), RORB (gene 6096), sequence (Q92753 whole entry, looked up, the tested form may be a part): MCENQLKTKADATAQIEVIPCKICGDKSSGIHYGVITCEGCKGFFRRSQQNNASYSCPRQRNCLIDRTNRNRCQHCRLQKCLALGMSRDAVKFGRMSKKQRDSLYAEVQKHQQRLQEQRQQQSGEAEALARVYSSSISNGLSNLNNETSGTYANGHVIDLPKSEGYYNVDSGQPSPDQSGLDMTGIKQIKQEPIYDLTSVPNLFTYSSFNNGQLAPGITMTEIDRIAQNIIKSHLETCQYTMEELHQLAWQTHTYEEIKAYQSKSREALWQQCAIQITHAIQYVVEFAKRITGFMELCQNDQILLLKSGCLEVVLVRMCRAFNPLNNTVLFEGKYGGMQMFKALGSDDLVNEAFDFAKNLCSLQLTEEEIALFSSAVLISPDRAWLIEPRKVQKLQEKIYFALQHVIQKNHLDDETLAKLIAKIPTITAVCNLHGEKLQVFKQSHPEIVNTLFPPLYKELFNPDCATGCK
In short: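 In this TRANS-format test, human HepG2 cells express chimeric NR-Gal4 fusion proteins driving GAL4-UAS reporters. After 24 h dosing, reporter transcripts are measured by fluorescent RT-PCR/capillary electrophoresis, with DMSO as negative control.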

[15] = molecular target: Retinoic acid receptor RXR-alpha (Homo sapiens) (UniProt P19793); assay: ATG_RXRa_TRANS: Attagene TRANS-FACTORIAL HepG2 Assay for human Retinoid X Receptor alpha (RXRa) (AID 2283012)
Retinoic acid receptor RXR-alpha (Homo sapiens), sequence (P19793 whole entry, looked up, the tested form may be a part): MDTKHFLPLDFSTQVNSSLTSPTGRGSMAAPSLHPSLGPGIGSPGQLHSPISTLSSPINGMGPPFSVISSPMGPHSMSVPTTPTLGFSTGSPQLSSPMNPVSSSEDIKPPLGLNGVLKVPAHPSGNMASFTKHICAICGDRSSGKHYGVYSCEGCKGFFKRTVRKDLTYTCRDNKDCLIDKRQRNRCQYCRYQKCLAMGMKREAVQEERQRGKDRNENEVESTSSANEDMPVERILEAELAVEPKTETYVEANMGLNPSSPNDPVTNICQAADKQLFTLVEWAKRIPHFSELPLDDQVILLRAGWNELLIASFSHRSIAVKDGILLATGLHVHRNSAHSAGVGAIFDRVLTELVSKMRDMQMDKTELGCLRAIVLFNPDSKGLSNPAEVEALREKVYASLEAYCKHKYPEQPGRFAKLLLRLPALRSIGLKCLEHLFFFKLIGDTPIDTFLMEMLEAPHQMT
In short: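 Cells (HepG2) carried transiently transfected GAL4-responsive reporter units. Following a 24 h chemical incubation, reporter mRNA induction was read via RT-PCR fragment analysis; DMSO served as negative control and baseline.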

[16] = molecular target: human Retinoid X Receptor beta (RXRb), RXRB (gene 6257) (UniProt P28702); assay: ATG_RXRb_TRANS: Attagene TRANS-FACTORIAL HepG2 Assay for human Retinoid X Receptor beta (RXRb) (AID 2283013)
human Retinoid X Receptor beta (RXRb), RXRB (gene 6257), sequence (P28702 whole entry, looked up): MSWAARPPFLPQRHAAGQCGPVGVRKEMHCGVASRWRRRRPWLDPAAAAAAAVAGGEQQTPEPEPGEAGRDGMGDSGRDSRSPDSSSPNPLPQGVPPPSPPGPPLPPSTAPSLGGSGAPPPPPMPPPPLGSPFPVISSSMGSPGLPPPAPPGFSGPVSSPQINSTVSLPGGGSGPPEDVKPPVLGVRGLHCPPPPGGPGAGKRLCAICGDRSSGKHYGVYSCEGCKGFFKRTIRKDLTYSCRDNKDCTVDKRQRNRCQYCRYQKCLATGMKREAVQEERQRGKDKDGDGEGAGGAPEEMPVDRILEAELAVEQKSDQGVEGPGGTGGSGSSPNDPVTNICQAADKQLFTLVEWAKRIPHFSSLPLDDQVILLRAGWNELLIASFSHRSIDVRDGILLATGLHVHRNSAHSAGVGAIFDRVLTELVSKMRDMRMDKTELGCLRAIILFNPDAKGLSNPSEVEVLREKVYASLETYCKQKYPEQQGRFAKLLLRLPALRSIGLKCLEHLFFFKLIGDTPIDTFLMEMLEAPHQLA
In short: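 Multiplexed TRANS reporter assay in HepG2; 24 h dosing; reporter mRNA by RT-PCR/CE fluorescence; gain-of-signal relative to DMSO.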

[17] = molecular target: human Thyroid Receptor alpha (THRa1), THRA (gene 7067) (UniProt P10827); assay: ATG_THRa1_TRANS: Attagene TRANS-FACTORIAL HepG2 Assay for human Thyroid Receptor alpha (THRa1) (AID 2283014)
human Thyroid Receptor alpha (THRa1), THRA (gene 7067), sequence (P10827 whole entry, looked up, the tested form may be a part): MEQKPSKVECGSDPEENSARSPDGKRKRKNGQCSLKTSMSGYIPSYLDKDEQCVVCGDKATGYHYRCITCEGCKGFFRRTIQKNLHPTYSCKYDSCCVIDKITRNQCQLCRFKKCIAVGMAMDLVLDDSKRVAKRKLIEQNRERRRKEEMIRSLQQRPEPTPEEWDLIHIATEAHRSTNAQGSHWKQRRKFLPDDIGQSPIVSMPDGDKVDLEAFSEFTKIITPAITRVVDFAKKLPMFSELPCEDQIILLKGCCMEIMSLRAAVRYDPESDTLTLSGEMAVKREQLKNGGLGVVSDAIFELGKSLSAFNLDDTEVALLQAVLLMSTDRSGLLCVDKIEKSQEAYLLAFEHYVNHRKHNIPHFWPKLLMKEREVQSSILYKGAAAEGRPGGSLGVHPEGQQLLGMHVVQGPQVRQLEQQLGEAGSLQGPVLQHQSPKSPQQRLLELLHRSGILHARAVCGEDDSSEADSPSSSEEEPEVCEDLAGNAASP
In short: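 First, HepG2 cells receive multiple GAL4-UAS reporter units and the chimeric receptor. They are then dosed for 24 h, after which RNA is reverse-transcribed, amplified, labelled, HpaI-cut and sized by capillary electrophoresis; gain relative to DMSO is scored.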

[18] = BSK_3C_TissueFactor: BioMAP Diversity Plus: 3C Assay for Tissue Factor Biomarker Activity (AID 2282997; active = hit-call score of the fitted dose curve at least 0.9, where 1 is the maximum; inactive = score below 0.9); settings: BioMAP 3C HUVEC, tissue factor biomarker readout; actives raise or lower the signal
In short: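 Values derive from bidirectional curve fitting against DMSO of Tissue Factor ELISA signals, taken 24 h after dosing primary human umbilical vein endothelial cells.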

[19] = molecular target: human Peroxisome Proliferator-activated Receptor alpha (PPARa), PPARA (gene 5465) (UniProt Q07869); assay: ATG_PPARa_TRANS: Attagene TRANS-FACTORIAL HepG2 Assay for human Peroxisome Proliferator-activated Receptor alpha (PPARa) (AID 2283001);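 for AC50: potency for gain of reporter signal over DMSO so agonist or activator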
human Peroxisome Proliferator-activated Receptor alpha (PPARa), PPARA (gene 5465), sequence (Q07869 whole entry, looked up, the tested form may be a part): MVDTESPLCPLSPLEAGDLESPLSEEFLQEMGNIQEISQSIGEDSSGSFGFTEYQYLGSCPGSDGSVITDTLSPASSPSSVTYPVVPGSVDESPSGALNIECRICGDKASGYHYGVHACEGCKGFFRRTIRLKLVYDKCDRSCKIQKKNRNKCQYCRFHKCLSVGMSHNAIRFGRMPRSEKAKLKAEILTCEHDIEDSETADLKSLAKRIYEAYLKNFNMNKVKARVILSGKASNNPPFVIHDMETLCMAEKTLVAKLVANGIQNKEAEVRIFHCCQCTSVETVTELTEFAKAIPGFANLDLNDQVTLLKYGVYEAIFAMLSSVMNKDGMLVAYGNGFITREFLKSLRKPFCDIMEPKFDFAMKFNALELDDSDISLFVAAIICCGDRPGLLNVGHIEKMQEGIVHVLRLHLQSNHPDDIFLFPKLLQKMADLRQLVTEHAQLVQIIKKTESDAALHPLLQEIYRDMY
In short: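 Measures transcriptional activity of an exogenous chimeric PPARa-Gal4 protein in transiently transfected HepG2 cells after 24 h dosing. Reporter mRNA quantified via RT-PCR and capillary electrophoresis; DMSO served as negative control.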

[20] = molecular target: human RAR-related Orphan Receptor gamma (RORg), RORC (gene 6097) (UniProt P51449); assay: ATG_RORg_TRANS: Attagene TRANS-FACTORIAL HepG2 Assay for human RAR-related Orphan Receptor gamma (RORg) (AID 2283011)
In short: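 Activity is scored as increase in GAL4-UAS reporter mRNA over DMSO, detected by fluorescent RT-PCR and capillary electrophoresis in HepG2 cells transiently expressing a RORg-Gal4 chimera, 24 h after dosing.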

Measured: AC50

O=C1C2(Cl)C3(Cl)C4(Cl)C(Cl)(Cl)C5(Cl)C3(Cl)C1(Cl)C5(Cl)C24Cl (stereo unspecified)
active: [1] 16.7 µM | [3] 7.28 µM | [4] 10.2 µM | [5] 10.4 µM | [7] 10.8 µM | [10] 4.9 µM | [12] 2.11 µM and 2.9 µM and 6.2 µM | [16] 2.67 µM and 7.57 µM | [17] 4.37 µM and 56.4 µM
inactive: [1] | [2] | [6] | [8] | [9] | [11] | [12] | [13] | [14] | [15] | [16] | [17]

Cc1ccccc1N
not listed: [8] | [9] | [11] | [12] | [13] | [14] | [16]
inactive: all other assays above

C[C@]12CCC(=O)C[C@@H]1CC[C@@H]1[C@@H]2CC[C@]2(C)[C@@H](O)CC[C@@H]12
active: [1] 86.1 µM | [3] 18.6 µM | [10] 18.3 µM
inactive: [1] | [18] | [4] | [5] | [19] | [7] | [11] | [13] | [14] | [15] | [16] | [17]

CC(C)(c1ccccc1)c1ccc(O)c(C(C)(C)c2ccccc2)c1
active: [1] 1.76 µM | [3] 9.74 µM | [4] 9.15 µM | [5] 9.16 µM | [7] 11.1 µM | [10] 6.91 µM | [16] 1.66 µM
inactive: [2] | [6] | [8] | [9] | [11] | [15] | [17]

Oc1c(I)cc(I)cc1I
active: [1] 34.5 µM | [3] 10.5 µM | [4] 15.5 µM | [5] 20 µM | [19] 16.6 µM | [10] 11.4 µM | [11] 9.7 µM | [17] 7.66 µM
inactive: [2] | [6] | [7] | [15] | [16]

CC(C)c1ccc(CO)cc1
not listed: [8] | [9] | [12] | [13] | [15] | [20]
inactive: all other assays above
